Compound activity deposited in PubChem BioAssay by several laboratories.
Rce1 inh = yeast Rce1p protease inhibitors, primary screen, biochemical, fluorescence, cell-free homogeneous; calls only; yeast membranes, quenched prenylated peptide cleavage fluorescence; CAAX prenyl protease 2 (Saccharomyces cerevisiae (strain ATCC 204508 / S288c)), Q03530; 290,000 compounds, 0.27% hits;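 active = fall in fluorescence gain of 50% or more versus controls, with final raw signal at or below 3038400; inconclusive = same 50% fall but final raw signal above 3038400; inactive = fall in fluorescence gain under 50%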
Kir21 block = inhibitors of mouse Kir2.1 inward-rectifier potassium channel; 310,000 compounds, 0.85% hits; HEK293-Kir2.1, FluxOR thallium flux fluorescence; stronger effect = lower value; Inward rectifier potassium channel 2 (Mus musculus), P35561; B-score at 10 µM;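 active = fluorescence ratio B-score at or below minus 3 SD of library scores, with starting-brightness B-score within 2 SD, cut at about -4.2 in these data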;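 note: channel flux triggered by added potassium and thallium sulfate stimulus; B-score of peak minus minimum fluorescence over baseline after thallium stimulus; more negative B-score means stronger Kir2.1 block with less thallium influx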
CHT allo act = CHT positive allosteric modulators, primary screen, cell-based, membrane potential dye, choline EC20. High affinity choline transporter 1 (Homo sapiens), Q9GZV3. CHT-expressing cells; stronger effect = higher value; LV-AA mutant CHT in HEK293 cells. B-score at 10 µM. 310,000 compounds, 0.49% hits. AID 488977, 2010;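 active = initial fluorescence not abnormally high and integrated response B-score, plate-corrected, over 3 SD above library mean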
Target sequence (Q9GZV3 whole entry, looked up): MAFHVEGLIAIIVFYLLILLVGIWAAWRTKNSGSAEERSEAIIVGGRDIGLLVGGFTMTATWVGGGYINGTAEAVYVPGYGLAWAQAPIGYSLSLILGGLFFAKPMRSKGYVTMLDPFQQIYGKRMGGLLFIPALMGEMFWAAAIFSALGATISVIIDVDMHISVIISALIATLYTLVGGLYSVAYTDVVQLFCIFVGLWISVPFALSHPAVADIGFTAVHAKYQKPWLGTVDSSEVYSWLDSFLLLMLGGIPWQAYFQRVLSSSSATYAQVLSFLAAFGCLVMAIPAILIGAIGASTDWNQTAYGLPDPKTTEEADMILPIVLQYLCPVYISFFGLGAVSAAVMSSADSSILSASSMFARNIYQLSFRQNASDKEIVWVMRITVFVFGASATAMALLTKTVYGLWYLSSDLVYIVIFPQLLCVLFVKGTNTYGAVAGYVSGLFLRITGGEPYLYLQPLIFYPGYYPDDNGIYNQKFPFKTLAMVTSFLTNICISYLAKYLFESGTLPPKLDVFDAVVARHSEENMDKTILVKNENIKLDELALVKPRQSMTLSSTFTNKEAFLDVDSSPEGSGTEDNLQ
CHT block = inhibitors of human choline transporter CHT. High affinity choline transporter 1 (Homo sapiens), Q9GZV3. CHT-expressing cells, membrane potential dye, choline response; stronger effect = lower value. B-score at 10 µM. 310,000 compounds, 0.86% hits;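 active = B-score over 3 SD under the library average, and starting fluorescence ratio not unusually high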;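 note: choline stimulus applied at its EC90 after an EC20 pre-addition; B-score computed on integrated fluorescence ratio after choline addition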
TMEM16A inh = TMEM16A chloride channel inhibitors, primary screen, cell-based, HTS; HEK293 TMEM16A/YFP iodide influx fluorescence, ionomycin; normalized B-score (activity score, 25-100; higher = stronger inhibition) at 10 µM; 310,000 compounds, 1.2% hits; AID 588511, 2011;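 active = ratio plate-corrected score three or more library SD toward inhibition, starting fluorescence score within five deviations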;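 note: score derived from kinetic fluorescence span divided by baseline fluorescence per well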
TMEM16A act = TMEM16A chloride channel activators or potentiators, primary screen, cell-based, HTS | HEK293 TMEM16A/YFP-H148Q/I152L, iodide quench fluorescence; stronger effect = lower value | B-score at 10 µM | 340,000 compounds, 0.3% hits | AID 623877, 2012;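 active = fluorescence-ratio B-score plate-corrected deviation score at least 3 library SD below zero, with starting fluorescence score within 5 deviations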;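 note: channel opened by trigger with iodide after compound preincubation; score built on the fluorescence ratio of max minus min over baseline; more negative score means more quench and so TMEM16A activation or potentiation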
CHT activ conf = CHT activators, confirmation, cell-based, membrane potential dye, duplicate; CHT-expressing cells, membrane potential dye fluorescence (FDSS); % of choline EC20–EC90 response window; HEK293 expressing CHT LV-AA mutant; choline added at its EC20; shares compounds with CHT allo act; 2,500 compounds, 91% hits; activation, % at 10 µM;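 active = primary screen active, with duplicate mean activation above negative control mean plus 3 SD, cut at about 11% in these data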
HEK293 MP dye = membrane potential response in parental HEK293 cells, counter-screen for CHT activator project, cell-based, membrane potential dye. membrane potential dye fluorescence (FDSS); measured after EC20 choline addition. shares compounds with CHT allo act. 2,500 compounds, 62% hits. ratio readout change at 10 µM, hits read low;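 active = duplicate-averaged ratio beyond 3 SD from buffer wells, up or down, though filed actives are nearly all decreases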
Hits are given with their value; n = inactive; u = inconclusive; x = no result given. Shown are actives, neighbours in structure and some others; about 3.2% of the full set was active somewhere.

SMILES | Rce1 inh | Kir21 block | CHT allo act | CHT block | TMEM16A inh | TMEM16A act | CHT activ conf | HEK293 MP dye
Cc1c(CCOC(=O)c2ccc([N+](=O)[O-])cc2)sc[n+]1CC(=O)c1ccccc1 | n | n | 7.1 | n | n | n | 58 | -52
O=C(c1ccc2c(c1)OCO2)C1CCCN(Cc2cccc(C(F)(F)F)c2)C1 (configuration not stated) | n | n | n | n | n | n | x | x
O=C(Cn1nc(-c2cccc([N+](=O)[O-])c2)c2ccccc2c1=O)NCC1CCCO1 (configuration not stated) | n | n | n | n | n | n | x | x
O=C(NCCCCc1ccccc1)c1cc([N+](=O)[O-])cc([N+](=O)[O-])c1 | x | n | n | n | n | n | 49 | -24
COC(=O)C1CCN(C(=O)COC(=O)/C=C/c2ccc(O)c(OC)c2)CC1 | x | x | x | x | x | n | x | x
Cc1nc(Cl)c(C(=O)NCc2ccccc2)c(C)c1Cl | n | n | n | n | n | n | x | x
CN1CCCCc2c1nc1ccccc1c2N (tested in a mixture with another compound) | n | n | 8.6 | n | n | n | 23 | -48
COc1ccc(N(C)C(=O)c2oc(=O)c3ccccc3c2-c2ccccc2)c(OC)c1 | n | n | 6.3 | n | n | n | 33 | n
C=CC[n+]1c(-c2ccc(Cl)cc2Cl)csc1Nc1ccc(NC(C)=O)cc1 | n | n | 14 | n | n | n | n | n
CCOC(=O)N1CCN(c2c(NCc3ccc(F)cc3)c(=O)c2=O)CC1 | n | n | n | n | n | n | n | n
CCN1C(=NCC2CC2)N[C@@H](c2cccc(C(F)(F)F)c2)C(C(=O)OC)=C1C | n | n | 11 | n | n | n | 25 | n
CCCCc1cc(=O)oc2cc(OCC(=O)N3CCc4ccccc43)ccc12 | n | n | n | n | n | n | x | x
O=C(NC1CCCCC1)C(c1ccc2ncccc2c1)N(Cc1ccc(F)cc1)C(=O)c1cccs1 (configuration not stated) | n | n | n | n | n | n | 31 | n
CC1(C)Cc2c(sc3nc4n(-c5ccccc5)cnn4c(=O)c23)CO1 | n | n | n | n | n | n | x | x
COc1ccc(NC2CCCN(C(=O)CSc3ccncc3)C2)cc1 (configuration not stated) | n | n | n | n | n | n | x | x
CCCC1=[N+](CC(=O)c2ccccc2)CCn2c(C)ccc21 | x | n | 8.1 | n | n | n | 40 | n
CCOC(=O)N1CCN(c2cc(NCCO)c([N+](=O)[O-])c3nonc23)CC1 | n | n | n | n | n | n | 39 | -32
Cc1ccc(C(CCN)c2ccco2)cc1 (configuration not stated) | n | n | n | n | n | n | x | x
CCOCCCn1c(=NC(C)=O)c(C#N)cc2c(=O)n3cccc(C)c3nc21 | n | n | n | n | n | n | 43.4 | -62.2
COCCNc1cc(C)nc2c3c(C)cc(C)nc3nn12 | u | n | n | n | n | n | 55 | -65
Cc1cc(N2CCOCC2)nc2ccc(NC(=S)NC(C)C)cc12 | n | n | n | n | n | n | x | x
Cc1cc(N2CCN(Cc3cn(C)nc3-c3ccccc3F)CC2)cc(C)n1 | n | n | n | n | n | n | 77 | -74
COc1ccccc1CN(C)C(=O)C(NC(=O)Cc1cccc2ccccc12)C(C)C (configuration not stated) | n | n | n | n | n | n | x | x
C#CCOCCOCCOCCNc1nc(N2CCN(C(=O)CCCCCCCCCCNC(=O)[C@H]([C@@H](C)CC)n3cc(CCCCCN)nn3)CC2)nc(N2CCN(C(=O)CCCCCCCCCCNC(=O)[C@@H]([C@H](C)CC)n3cc(CCCCCN)nn3)CC2)n1 | x | x | n | n | n | x | x | x
CCOc1ccc(N2C(=O)CC(NCCc3ccncc3)C2=O)cc1 (configuration not stated) | n | n | n | n | n | n | x | x
SMILES | Rce1 inh | Kir21 block | CHT allo act | CHT block | TMEM16A inh | TMEM16A act | CHT activ conf | HEK293 MP dye
CN(C)CCN(Cc1cc2cc3c(cc2nc1Cl)OCO3)C(=O)c1ccco1 | n | n | 6.8 | n | n | n | 55 | -56
Cc1cc(N2CCCC2)nc2ccc(NC(=S)NC(C)C)cc12 | n | n | n | n | n | n | 21 | -51
COc1ccc(-c2cn3cccnc3n2)cc1NC(=O)C(C)Oc1ccccc1 (configuration not stated) | n | n | n | n | n | n | x | x
O=[N+]([O-])c1ccccc1CCc1cnc(Cl)s1 | n | n | n | n | n | n | x | x
Cc1cc(N2CC(C)OC(C)C2)nc2ccccc12 (configuration not stated) | n | n | 6.62 | n | n | n | 27.7 | -54.5
Cc1cc(/C=N/NC(=O)c2ccccn2)c(C)n1-c1cccc([N+](=O)[O-])c1 | n | n | n | n | n | n | x | x
COc1cc(NC(=O)CN(C)S(=O)(=O)c2ccc3c(c2)CC(C)N3C(C)=O)cc(OC)c1OC (configuration not stated) | n | n | n | n | n | n | x | x
CCOC(=O)C1=C(COC(=O)c2cc(Br)c(Br)s2)NC(=O)NC1C (configuration not stated) | n | n | n | n | n | n | x | x
Cc1cc(NCCN(C)C)n2nc(-c3cccs3)cc2n1 | n | n | 10 | n | n | n | 47 | -89
COc1ccccc1C1C(C(=O)c2cc3ccccc3o2)=C(O)C(=O)N1c1cc(C)on1 (configuration not stated) | n | n | n | n | n | n | x | x
COCCNc1nc(SC)nc2sc3c(c12)CCN(C)C3 | n | n | 7.14 | n | n | n | 38.3 | -44.4
CSc1nc2ncc3c(n2n1)CC1c2ccccc2CCN1C3=O (configuration not stated) | n | n | n | n | n | n | x | x
COc1cccc(C(=O)NNS(=O)(=O)c2ccc(C)cc2)c1 | n | n | n | n | n | n | x | x
CN(C)CCNS(=O)(=O)c1ccc2c3c(cccc13)C(=O)N2 | n | n | 6.5 | n | n | n | 74 | -86
Cc1cc(=O)n2nc(-c3ccc(C(F)(F)F)cc3)sc2n1 | n | n | 6.8 | n | n | n | 42 | -35
CCOc1ccc(NS(=O)(=O)c2cc(OC)ccc2OC)cc1 | n | n | n | n | n | n | x | x
CC(c1nccs1)N(C)c1nc2nonc2nc1N(C)C (configuration not stated) | n | n | n | n | n | n | x | x
